Assay outcomes from PubChem BioAssay.
Compounds with a hit are over-represented: about 2.7% of the library has one in this group of screens.
Nrf2 ARE act: activates Nrf2 signaling | AREc32 ARE-luciferase reporter (MCF7-derived line), luminescence, 24 h | Potency, µM (highest dose often 46.1 µM), most hits filed as activators | 410,000 tested, 0.31% active; note: nearly all actives have a fitted effect of over 65% in size
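AREc32 cells carrying an ARE-driven firefly luciferase reporter were seeded at 1000 cells/well in OPTI-MEM with 5% FBS, then exposed to compound for 24 hr at 37 deg C. Luminescence was read with Steady-Glo after 30 min at RT.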
Nrf2 block: blocks Nrf2 signaling | A549 ARE-Fluc reporter, luciferase luminescence, 18-24 h | 360,000 tested, 2.1% active | Potency, µM (titrated, usually from 46 µM), most hits filed as inhibitors | AID 504444; note: nearly all actives have a fitted effect of over 60% in size
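Reporter: ARE-Fluc in A549. Exposure: 18-24 h, 37 °C, 5% CO2, 5% FBS OPTI-MEM. Readouts: fluorescent cytotoxicity (CellTiter-Fluor), then luminescent Nrf2 signal after BugLite.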
A549 viability: kills or reduces viability of A549 cells in Nrf2 counter-screen; Potency, µM (top dose mostly 46 µM), most hits filed as inhibitors; AID 504648; A549 ARE-Fluc cells, CellTiter-Fluor viability, 18-24 h; 390,000 tested, 0.16% active
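Cytotoxicity counterscreen: CellTiter-Fluor fluorescence was measured in A549 ARE_Fluc cells after 18-24 h of compound exposure in a concentration series. The subsequent BugLite luminescent read reports ARE-luciferase activity.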
12-LOX inh: blocks human arachidonate 12S-lipoxygenase; purified 12hLO, xylenol orange hydroperoxide absorbance; P18054; 580,000 tested, 1.1% active; Potency, µM (highest dose often 108 µM), actives largely listed as inhibitors
Target sequence (P18054 whole entry, looked up): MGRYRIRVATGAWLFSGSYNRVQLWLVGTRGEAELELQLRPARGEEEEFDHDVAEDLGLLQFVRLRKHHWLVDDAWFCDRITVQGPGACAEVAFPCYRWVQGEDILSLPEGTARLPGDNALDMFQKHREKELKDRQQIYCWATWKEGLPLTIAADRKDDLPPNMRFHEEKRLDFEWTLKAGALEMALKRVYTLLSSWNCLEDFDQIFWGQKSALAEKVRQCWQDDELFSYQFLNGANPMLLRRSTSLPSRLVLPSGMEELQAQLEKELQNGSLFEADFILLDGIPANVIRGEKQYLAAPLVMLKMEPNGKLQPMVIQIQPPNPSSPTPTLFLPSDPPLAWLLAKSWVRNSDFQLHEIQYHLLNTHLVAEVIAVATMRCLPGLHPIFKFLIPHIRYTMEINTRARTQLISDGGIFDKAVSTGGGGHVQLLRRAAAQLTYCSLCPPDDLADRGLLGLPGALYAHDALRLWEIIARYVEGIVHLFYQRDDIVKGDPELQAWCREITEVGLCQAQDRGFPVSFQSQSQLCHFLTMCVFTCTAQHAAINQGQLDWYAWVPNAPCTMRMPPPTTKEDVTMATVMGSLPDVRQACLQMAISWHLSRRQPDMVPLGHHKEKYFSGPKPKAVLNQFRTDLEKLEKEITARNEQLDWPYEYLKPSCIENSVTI
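Hydroperoxide product was detected by ferrous iron/xylenol orange as the 573 to 405 nm absorbance ratio. Arachidonic acid at 40 uM (final) was turned over for 30 min at room temperature by 150 nM human 12hLO, pH 7.0 Hepes buffer, after 15 min compound preincubation.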
LDHA inh: blocks human lactate dehydrogenase A. 480,000 tested, 0.15% active. AID 1347041. purified LDHA, NADH/diaphorase-resazurin fluorescence; hits give low values. activity change, % (values are at about 110 or 230 µM); in the data active = activity change below about -30%; inconclusive = mostly about -25% to -30%
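Human LDH5 (2 nM) was incubated with 0.06 mM NADH and 0.2 mM pyruvate for 5 min at room temperature in Tris pH 7.4. Remaining NADH was coupled through diaphorase/resazurin, and resorufin fluorescence was read at 0 and 20 min.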
IDH1 R132H inh: inhibitors of human mutant IDH1 R132H | Potency, µM (highest dose often 76.6 µM), usual class: inhibitors | 390,000 tested, 0.093% active | AID 602179 | IDH1-R132H enzyme, NADPH consumption, diaphorase/resazurin fluorescence; note: nearly all actives have a fitted effect of over 65% in size
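IDH1-R132H (0.5 ug/mL) preincubated 30 min with compound, then NADPH (0.016 mM) and alpha-KG (2 mM) added; 80 min at RT, pH 7.5. Remaining NADPH coupled via diaphorase/resazurin to fluorescence (540/590 nm); concentration-response curves normalized to no-enzyme control.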
Of the large screens only hits and unclear results are named; the others gave an inactive call. Unless noted, calls come from the whole dose curve; as a rule, active = well fitted curve in the direction sought with a large enough effect; inconclusive = small, poorly fitted or top-dose-only effect, or another doubt; inactive = no such curve, though single readings can be large; an effect the other way counts as inactive or inconclusive.

CCC(=O)NC(c1cccs1)c1ccc2cccnc2c1O (stereo not given)	Nrf2 block inconclusive
CCOC(=O)c1sc(Nc2cc(C)ccc2C)nc1C(F)(F)F	12-LOX inh inconclusive (no result: Nrf2 ARE act, Nrf2 block, A549 viability, IDH1 R132H inh)
CCN(Cc1nc2ccccc2c(=O)[nH]1)C(=O)c1cccc(NC(=O)c2cccs2)c1	none
Cn1nc(-c2ccc(OCC(=O)Nc3cccnc3)cc2)c2ccccc2c1=O	Nrf2 block inconclusive
CCC(CO)Nc1nc2c(c(=O)n(Cc3ccc(Cl)cc3Cl)c(=O)n2C)n1C (stereo not given)	12-LOX inh inconclusive (no result: Nrf2 ARE act, Nrf2 block, A549 viability, IDH1 R132H inh)
O=c1oc2ccccc2cc1-c1nc(-c2cccs2)cs1	Nrf2 ARE act 2.5µM (no result: Nrf2 block)
COc1ccc(N(C)S(=O)(=O)c2cccc(C(=O)Nc3nc4ccccc4[nH]3)c2)cc1	Nrf2 block 23.1µM
COC(=O)C1CCC(=S)N1C(=O)c1ccccc1 (stereo not given)	12-LOX inh 8.9µM
CCn1c(=O)c([N+](=O)[O-])c(N2CCSCC2)c2ccccc21	Nrf2 block 16µM
O=C(N/N=C/c1ccc(Br)cc1)c1ccc(Br)o1	Nrf2 block inconclusive, LDHA inh -32
COc1ccc(C2CCCN2C(=O)c2csc(-c3ccccc3)n2)cc1 (stereo not given)	12-LOX inh inconclusive (no result: Nrf2 ARE act, Nrf2 block, A549 viability, IDH1 R132H inh)
FC(F)(F)c1ccc(Cl)c(N/N=C/c2cccc(Cl)c2Cl)c1	12-LOX inh inconclusive (no result: Nrf2 ARE act, Nrf2 block, A549 viability, IDH1 R132H inh)
O=C(/C=C/c1ccc(-c2ccccc2Br)o1)c1ccccc1	none (no result: Nrf2 ARE act, Nrf2 block, A549 viability, IDH1 R132H inh)
O=C(CSc1nc2ccccc2s1)N/N=C/c1ccco1	Nrf2 ARE act 5µM
CN(C)c1ccc(C(=O)N/N=C/c2ccc(Br)s2)cc1	12-LOX inh 20µM (no result: Nrf2 ARE act, Nrf2 block, A549 viability, IDH1 R132H inh)
O=C(CSc1nnc(-c2ccco2)n1C1CCCCC1)N1CCN(c2ncccn2)CC1	none (no result: Nrf2 ARE act, Nrf2 block, A549 viability, IDH1 R132H inh)
S=C(Nc1ccccc1)Nc1nc2ccccc2n1CCOc1ccc(Br)cc1	12-LOX inh 28µM
O=c1cc(CSc2n[nH]c(-c3ccccc3)n2)nc2sc3c(n12)CCCC3	none (no result: Nrf2 ARE act, Nrf2 block, A549 viability, IDH1 R132H inh)
O=C(Nc1nnc(C2=COCCO2)o1)c1ccc(Cl)cc1	12-LOX inh 39.8µM
Clc1ccc(CNC2CCCC2)c(Cl)c1	none
CCCCNC(=S)N(C)N	12-LOX inh inconclusive (no result: Nrf2 ARE act, Nrf2 block, A549 viability, IDH1 R132H inh)
CCC(CC)NC(=O)COc1ccccc1NC(C)=O	none (no result: Nrf2 ARE act, Nrf2 block, A549 viability, IDH1 R132H inh)
COC(=O)c1ccc2nc(-c3ccco3)c(Cc3ccccc3)n2c1	Nrf2 ARE act inconclusive, 12-LOX inh 39.8µM (no result: Nrf2 block, A549 viability, IDH1 R132H inh)
CCOc1ccc(NS(=O)(=O)c2ccc(C(=O)N3CCCCCC3)cc2)cc1	Nrf2 block 23µM, 12-LOX inh inconclusive
CC1=CC(=O)C(C(=O)/C=C/c2ccc(C)s2)C(=O)O1 (stereo not given)	12-LOX inh 14µM (no result: Nrf2 ARE act, Nrf2 block, A549 viability, IDH1 R132H inh)
CC(C)(C)OC(=O)COc1ccc2c(=O)c(Oc3ccccc3Br)coc2c1	none (no result: Nrf2 ARE act, Nrf2 block, A549 viability, IDH1 R132H inh)
S=C(NCC1(c2ccccc2)CCCC1)Nc1ccccc1	Nrf2 block 16.4µM, 12-LOX inh inconclusive
CC(C)(C)C1CCC(C(=O)N/N=C/c2ccc(Cl)s2)CC1 (stereo not given)	12-LOX inh inconclusive (no result: Nrf2 ARE act, Nrf2 block, A549 viability, IDH1 R132H inh)
CCC(=O)Nc1ccc(N2CCCCC2)c(C(=O)Nc2ccc(OC)cc2)c1	Nrf2 block 18.4µM
COc1ccccc1C(=O)NC[C@H]1Cn2c(-c3ccc(Cl)cc3)cnc2CO1	none (no result: Nrf2 ARE act, Nrf2 block, A549 viability, LDHA inh, IDH1 R132H inh)
Cc1ccc(-c2nc(CC(=O)NCc3ccccc3F)cs2)o1	12-LOX inh 11µM (no result: Nrf2 ARE act, Nrf2 block, A549 viability, IDH1 R132H inh)
Cc1ccc(Cc2c(-c3ccc(C#N)cc3)nc3ccc(Br)cn23)cc1	12-LOX inh 20µM (no result: Nrf2 block, A549 viability)
Cc1ccc(-c2ccc(/C=C/C(=O)c3ccccc3)o2)cc1	12-LOX inh 3.55µM
COc1ccc(S(=O)(=O)NC2CC2)cc1NC(=O)c1n[nH]c(=O)c2ccccc12	12-LOX inh inconclusive (no result: Nrf2 ARE act, Nrf2 block, A549 viability, IDH1 R132H inh)
O=C(CNc1cccc(F)c1)NCc1ccc(Cl)cc1	12-LOX inh inconclusive (no result: Nrf2 ARE act, Nrf2 block, A549 viability, IDH1 R132H inh)
CCOC(=O)c1ccc(N2C(=O)c3cccc4c(C(=O)O)ccc(c34)C2=O)cc1	12-LOX inh 15.8µM
O=C(Cn1ncc2ccccc2c1=O)Nc1ccc(F)cc1F	none (no result: Nrf2 ARE act, Nrf2 block, A549 viability, IDH1 R132H inh)
O=C(O)C[C@@H]1CCN(C(=O)COc2ccccc2)C[C@@H]1CCN1CCN(c2ccccn2)CC1	none (no result: Nrf2 ARE act, Nrf2 block, A549 viability, LDHA inh, IDH1 R132H inh)
COc1ccc(-n2cnc(=S)[nH]c2=S)cc1	Nrf2 ARE act inconclusive, 12-LOX inh 22µM
COc1ccc(NC(=O)NCCn2c(C(F)(F)F)nc3ccccc32)cc1OC	none (no result: Nrf2 ARE act, Nrf2 block, A549 viability, IDH1 R132H inh)
